Laboratory results published in PubChem BioAssay AID1479 (National Center for Advancing Translational Sciences (NCATS), 2009).
In all, about 280,000 compounds went through this assay and about 820 (0.29%) were called active. Entries that show only a call come without a potency. About 1% were inconclusive and are not listed. Calls come from the whole dose curve; as a rule, active = well fitted curve in either direction with a large enough effect; inconclusive = small, poorly fitted or top-dose-only effect; inactive = flat fitted curve, though single readings scatter. The sample as a whole holds a higher share of actives than the screen did.

Assay: Total Fluorescence Counterscreen for Inhibitors of the Interaction of Thyroid Hormone Receptor and Steroid Receptor Coregulator 2
Conditions: TRb/SRC2 Texas Red total fluorescence interference; series mostly up to 201 µM
From the text: NIH Molecular Libraries Probe Production Network [MLPCN]
NIH Chemical Genomics Center [NCGC]
Assay Provider: R. Kip Guy, St. Jude Children's Research Hospital
Thyroid receptor (TR) regulates many homeostatic processes including basal metabolism, cardiovascular function, body weight, and lipid trafficking. TR modulators are potential therapeutics for obesity and hyperlipidemias but current thyroid analogs have undesirable side effects, particularly cardiac stimulation. To identify inhibitors that specifically prevent the interaction of TR with the steroid receptor […] 2 (SRC2), a fluorescence polarization assay was screened. This assay detects interaction of the ligand-binding domain of human TRb with a Texas Red labeled SRC2 peptide, corresponding to a 20 amino acid region of the nuclear receptor interaction domain (Arnold et al., 2006). Total fluorescence (555 nm excitation and 632 nm emission) was measured to identify potential fluorescent and light absorbing compounds. Such compounds may be artifacts that interfere with the fluorescence polarization assay.
Arnold, L. A.; Estebanez-Perpina, E.; Togashi, M.; Shelat, A.; Ocasio, C. A.; McReynolds, A. C.; Nguyen, P.; Baxter, J. D.; Fletterick, R. J.; Webb, P.; Guy, R. K. A high-throughput screening method to identify small molecule inhibitors of thyroid hormone receptor coactivator binding. Sci STKE 2006, p 13.
NCGC Assay Protocol Summary:
For screening, 5 uL/well 0.6 uM TRb and 20 nM SRC2 Texas Red in protein buffer (20mM Tris hydrochloride, 100mM NaCl, 10% glycerol, 1mM EDTA, 0.01% NP-40, 1mM DTT, 1uM T3 and 5% DMSO) was dispensed into black solid 1536-well plates (Grenier) using a solenoid-based dispenser. Following transfer of 23 nL compound or DMSO vehicle by a pin tool, the plates were centrifuged 15 s at 1000 RPM and incubated 5 hr at ambient temperature. The plates were read by an Envision (Perkin Elmer) to detect fluorescence polarization of SRC2 Texas Red (555 nm excitation and 632 nm emission). Data were normalized to unbound (all components except TRb) and bound SRC2 Texas Red controls. Total fluorescence (TF) was calculated as follows: TF = S + 2P where S and P are fluorescence readings in the parallel and perpendicular channels, respectively.
Keywords: NIH Roadmap, MLPCN, MLI, MLSMR, qHTS, NCGC, qHTS, thyroid hormone receptor, steroid receptor coactivator, fluorescence polarization
Potency is the fitted concentration of half-maximal effect; tags give direction and shape of the fitted curve or compound fluorescence and quenching.

SMILES | Potency
CCCN(CCOc1c(Cl)cc(Cl)cc1Cl)C(=O)n1ccnc1 | inactive
CCCCC(=O)N/N=C/c1c(O)n(CC)c(=S)n(CC)c1=O | 0.316 µM [quencher] (active)
CC(C)OC(=O)Nc1ccccc1 | inactive
CCC(C)(C)c1ccc(O)c(C(C)(C)CC)c1 | inactive
O=C1NC(=O)N(c2ccccc2)C(=O)/C1=C/c1ccc([N+](=O)[O-])s1 | 44.7 µM [fluorescent] (active)
Clc1ccc([C@@]2(Cn3cncn3)C[C@H](Br)CO2)c(Cl)c1 | inactive
CCOP(OCC)OCC | inactive
CCOP(=O)(OCC)SCS(=O)(=O)C(C)(C)C | inactive
Fc1ccc(Oc2ccnc3cc(Cl)cc(Cl)c23)cc1 | inactive
CCC/C(=N\OCC)C1=C(O)CC(CC(C)SCC)CC1=O (stereo not given) | inactive
